Compounds without any hit were thinned out: in the full panel of roughly 83,000, 20% have a hit.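 Cell lines were cultured in 96-well plates, exposed to a single compound concentration, and assessed for percent growth 48 hours later.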 Activity calls are given as the source filed them. The calls were made as follows: active = growth percent below 10; inactive = the rest.
Key:
Assay in all cases: NCI-60 one-dose screen, 48 h (100 = growth as untreated, 0 = no growth, -100 = all killed)
Conditions in all cases: 10 µM unless noted
NCI-H226 lung = system: NCI-H226 lung
NCI-H322M lung = system: NCI-H322M lung
HOP-62 NSCLC = system: HOP-62 NSCLC
NCI-H460 lung = system: NCI-H460 lung
HOP-92 NSCLC = system: HOP-92 NSCLC
NCI-H522 lung = system: NCI-H522 lung
A549/ATCC NSCLC = system: A549/ATCC NSCLC
786-0 renal = system: 786-0 renal
COLO 205 colon = system: COLO 205 colon
DU-145 prostate = system: DU-145 prostate

Measured: growth

CC(C)(C)Nc1nc2c(OCCc3ccccc3)cccn2c1-c1cccc(F)c1
active: NCI-H226 lung -7.74% | HOP-62 NSCLC -33.2% | NCI-H460 lung -11% | HOP-92 NSCLC -27% | NCI-H522 lung -0.543% | 786-0 renal 5.13% | COLO 205 colon -75%
inactive: NCI-H322M lung 20.1% | A549/ATCC NSCLC 12.3% | DU-145 prostate 22.7%

Clc1ccc2oc3c(NCCCN4CCOCC4)c4ccccc4nc3c2c1
active: NCI-H460 lung 6.4%
inactive: NCI-H226 lung 16.4% | NCI-H322M lung 21.6% | HOP-62 NSCLC 43.5% | HOP-92 NSCLC 33% | NCI-H522 lung 28.2% | A549/ATCC NSCLC 25.1% | 786-0 renal 20% | COLO 205 colon 13.2% | DU-145 prostate 16.8%

CCN1C(=S)N(CC)C2C1N=C(SC)N2/N=C/C=C/c1ccccc1[N+](=O)[O-] (stereo not given)
inactive: NCI-H226 lung 92.9% | NCI-H322M lung 92.3% | HOP-62 NSCLC 99.7% | NCI-H460 lung 93.5% | HOP-92 NSCLC 79.7% | NCI-H522 lung 93.6% | A549/ATCC NSCLC 92.8% | 786-0 renal 101% | COLO 205 colon 120% | DU-145 prostate 101%

COc1ccc(NC2=C(Cl)C(=O)C(C)=C(C)C2=O)cc1OC
inactive: NCI-H226 lung 92.6% | NCI-H322M lung 101% | HOP-62 NSCLC 99.6% | NCI-H460 lung 96% | HOP-92 NSCLC 130% | NCI-H522 lung 84.7% | A549/ATCC NSCLC 87.2% | 786-0 renal 107% | COLO 205 colon 110% | DU-145 prostate 104%

CCCC(=O)NC(c1cccnc1)c1cc(C)c2cccnc2c1O (stereo not given)
inactive: NCI-H226 lung 52.6% | NCI-H322M lung 32.4% | HOP-62 NSCLC 34.4% | NCI-H460 lung 19.3% | HOP-92 NSCLC 49.1% | NCI-H522 lung 22.2% | A549/ATCC NSCLC 48.4% | 786-0 renal 38.9% | COLO 205 colon 12.7% | DU-145 prostate 47.2%

COc1cccc(NC2=CC(=O)C(C)=C(C)C2=O)c1
inactive: NCI-H226 lung 97% | NCI-H322M lung 102% | HOP-62 NSCLC 106% | NCI-H460 lung 101% | HOP-92 NSCLC 104% | NCI-H522 lung 49.8% | A549/ATCC NSCLC 101% | 786-0 renal 95.8% | COLO 205 colon 103% | DU-145 prostate 113%

CCOC(=O)c1c(Nc2ccccc2)nn2c(N)c(C#N)c(-c3ccccc3)nc12
inactive: NCI-H226 lung 83.3% | NCI-H322M lung 94.8% | HOP-62 NSCLC 97.7% | NCI-H460 lung 93.2% | HOP-92 NSCLC 81.8% | NCI-H522 lung 89.7% | A549/ATCC NSCLC 97% | 786-0 renal 79.5% | COLO 205 colon 87.4% | DU-145 prostate 81.1%

COc1cc(N=Cc2sc(Nc3nccs3)nc2O)cc(OC)c1OC
inactive: NCI-H226 lung 79.5% | NCI-H322M lung 74% | HOP-62 NSCLC 80.1% | NCI-H460 lung 69.9% | HOP-92 NSCLC 72.8% | NCI-H522 lung 93.6% | A549/ATCC NSCLC 95.6% | 786-0 renal 96.6% | COLO 205 colon 99.6% | DU-145 prostate 93.3%

COc1cccc(OC)c1-c1nnn(C)c1C(=S)N1CCN(c2ccc([N+](=O)[O-])cc2Cl)CC1
inactive: NCI-H226 lung 88.6% | NCI-H322M lung 82.6% | HOP-62 NSCLC 106% | NCI-H460 lung 101% | HOP-92 NSCLC 80.3% | NCI-H522 lung 93.6% | A549/ATCC NSCLC 92.9% | 786-0 renal 92.1% | COLO 205 colon 107% | DU-145 prostate 100%

O=C(N/N=C/c1ccc([N+](=O)[O-])s1)c1[nH]c2ccc(Br)cc2c1-c1ccccc1
active: NCI-H460 lung -26.1% | HOP-92 NSCLC -7.35% | NCI-H522 lung -44.5% | 786-0 renal 9.9% | COLO 205 colon -55.5%
inactive: NCI-H226 lung 23.7% | NCI-H322M lung 54.9% | HOP-62 NSCLC 27.2% | A549/ATCC NSCLC 14.5% | DU-145 prostate 20.4%

O=c1/c(=C\c2ccc(-c3ccccc3)o2)sc2nc(-c3ccccc3)nn12
inactive: NCI-H226 lung 109% | NCI-H322M lung 105% | HOP-62 NSCLC 92.8% | NCI-H460 lung 106% | HOP-92 NSCLC 90% | NCI-H522 lung 98.3% | A549/ATCC NSCLC 103% | 786-0 renal 99.2% | COLO 205 colon 117% | DU-145 prostate 107%

Clc1ccc2oc3c(OCCCn4ccnc4)c4ccccc4nc3c2c1
inactive: NCI-H226 lung 88.5% | NCI-H322M lung 73.2% | HOP-62 NSCLC 87.4% | NCI-H460 lung 32.6% | HOP-92 NSCLC 53% | NCI-H522 lung 44% | A549/ATCC NSCLC 62% | 786-0 renal 46.5% | COLO 205 colon 36% | DU-145 prostate 64.1%

O=C(N/N=C/c1cccs1)c1[nH]c2ccc(Br)cc2c1-c1ccccc1
inactive: NCI-H226 lung 50.9% | NCI-H322M lung 44.7% | HOP-62 NSCLC 44.2% | HOP-92 NSCLC 39.9% | A549/ATCC NSCLC 23.1% | 786-0 renal 12% | DU-145 prostate 20.7%
active: NCI-H460 lung 6.54% | NCI-H522 lung -43.9% | COLO 205 colon -67.6%

COc1ccccc1/C=C/C=N/NC1=NC2C(S1)N(C)C(=O)N2C (stereo not given)
active: HOP-92 NSCLC 9.2% | NCI-H522 lung -24% | COLO 205 colon 5.69%
inactive: NCI-H226 lung 55.7% | NCI-H322M lung 51.7% | HOP-62 NSCLC 35.6% | NCI-H460 lung 11.1% | A549/ATCC NSCLC 48.3% | 786-0 renal 44.2% | DU-145 prostate 24.5%

N#Cc1c(-c2ccc(F)cc2)nc2c(C#N)c(Nc3ccccc3)nn2c1N
inactive: NCI-H226 lung 112% | NCI-H322M lung 105% | HOP-62 NSCLC 97.3% | NCI-H460 lung 106% | HOP-92 NSCLC 92.5% | NCI-H522 lung 97.9% | A549/ATCC NSCLC 101% | 786-0 renal 86.9% | COLO 205 colon 110% | DU-145 prostate 103%

CN(C)CCCNc1c2ccccc2nc2c1oc1ccc(Cl)cc12
inactive: NCI-H226 lung 28.5% | NCI-H322M lung 24.4% | HOP-62 NSCLC 55.7% | NCI-H460 lung 12.6% | HOP-92 NSCLC 34.8% | NCI-H522 lung 38% | A549/ATCC NSCLC 27.5% | 786-0 renal 18.6% | COLO 205 colon 14.5% | DU-145 prostate 20.8%

O=C1Nc2cc(Cl)ccc2/C1=C\c1ccc(OCc2ccc(Br)cc2F)cc1
inactive: COLO 205 colon 12.4%
active: NCI-H226 lung -50.9% | NCI-H322M lung -23.8% | HOP-62 NSCLC -21.1% | NCI-H460 lung -82.4% | HOP-92 NSCLC -58.5% | NCI-H522 lung -28.2% | A549/ATCC NSCLC -28.9% | 786-0 renal -92.5% | DU-145 prostate -13.2%

CCOC(=O)c1sc(N)c(C(=O)OCC)c1C
active: HOP-92 NSCLC -7.89%
inactive: NCI-H226 lung 59.7% | NCI-H322M lung 83.1% | HOP-62 NSCLC 52.6% | NCI-H460 lung 92.5% | NCI-H522 lung 56.9% | A549/ATCC NSCLC 65.3% | 786-0 renal 50.4% | COLO 205 colon 68.4% | DU-145 prostate 66.2%

CCCC(=O)NC(c1ccc2c(c1)OC(F)(F)O2)c1cc(C)c2cccnc2c1O (stereo not given)
inactive: NCI-H226 lung 10.8% | NCI-H322M lung 34.2% | HOP-62 NSCLC 15.9% | HOP-92 NSCLC 33.5% | NCI-H522 lung 18.2% | A549/ATCC NSCLC 16.5% | COLO 205 colon 21.1% | DU-145 prostate 26%
active: NCI-H460 lung -4.44% | 786-0 renal 0.74%

CCCC(=O)NC(c1cccc(N(C)C)c1)c1cc(C)c2cccnc2c1O (stereo not given)
inactive: NCI-H226 lung 65.4% | NCI-H322M lung 44.9% | HOP-62 NSCLC 44% | NCI-H460 lung 25.7% | HOP-92 NSCLC 64.2% | NCI-H522 lung 75.3% | A549/ATCC NSCLC 79.3% | 786-0 renal 56.6% | COLO 205 colon 88% | DU-145 prostate 66.2%

CSc1ccc2c(c1)N(C(=O)/C(C#N)=C/c1c[nH]c3ccccc13)c1ccccc1S2
active: NCI-H522 lung 5.48%
inactive: NCI-H226 lung 50.4% | NCI-H322M lung 86.1% | HOP-62 NSCLC 59.9% | NCI-H460 lung 45.5% | HOP-92 NSCLC 44.1% | A549/ATCC NSCLC 47.3% | 786-0 renal 50% | COLO 205 colon 40.8% | DU-145 prostate 51.3%

COc1ccc(C(=O)/C=C/c2ccc(OCc3ccc(Cl)cc3)c(OC)c2)cc1OC
inactive: NCI-H226 lung 56.4% | NCI-H322M lung 70.9% | HOP-62 NSCLC 103% | NCI-H460 lung 61.9% | HOP-92 NSCLC 64.9% | NCI-H522 lung 68.3% | A549/ATCC NSCLC 70% | 786-0 renal 80.7% | COLO 205 colon 88.4% | DU-145 prostate 72.3%

O=C(O)CCCCCN1C(=O)/C(=C/c2ccc(O)c(O)c2)SC1=S
inactive: NCI-H226 lung 106% | NCI-H322M lung 89.9% | HOP-62 NSCLC 110% | NCI-H460 lung 108% | HOP-92 NSCLC 139% | NCI-H522 lung 98% | A549/ATCC NSCLC 113% | 786-0 renal 105% | COLO 205 colon 125% | DU-145 prostate 103%

N#Cc1ccc(C(=O)CSc2nc(Nc3ccc(S(N)(=O)=O)cc3)c3ccccc3n2)cc1
inactive: NCI-H226 lung 105% | NCI-H322M lung 107% | HOP-62 NSCLC 99.2% | NCI-H460 lung 111% | HOP-92 NSCLC 111% | NCI-H522 lung 99.8% | A549/ATCC NSCLC 108% | 786-0 renal 105% | COLO 205 colon 117% | DU-145 prostate 107%

C#Cc1nc(C2=C(C)C(=O)/C(=N/OC(C)=O)C2)cs1
active: 786-0 renal -94.5%
inactive: NCI-H226 lung 107% | NCI-H322M lung 101% | HOP-62 NSCLC 88.5% | NCI-H460 lung 98.5% | HOP-92 NSCLC 50% | NCI-H522 lung 82.6% | A549/ATCC NSCLC 96.3% | COLO 205 colon 119% | DU-145 prostate 85.7%

O=C(CSc1nccc(=O)[nH]1)Nc1ccc(-c2nc3ccccc3[nH]2)cc1
inactive: NCI-H226 lung 105% | NCI-H322M lung 98.2% | HOP-62 NSCLC 94.3% | NCI-H460 lung 110% | HOP-92 NSCLC 103% | NCI-H522 lung 104% | A549/ATCC NSCLC 110% | 786-0 renal 101% | COLO 205 colon 113% | DU-145 prostate 106%

N#Cc1c(-c2ccc(Cl)cc2)nc(SCc2ccc([N+](=O)[O-])cc2)nc1N1CCNCC1
inactive: NCI-H226 lung 85.2% | NCI-H322M lung 40.5% | HOP-62 NSCLC 57.1% | NCI-H522 lung 64.1%
active: NCI-H460 lung -66.6% | HOP-92 NSCLC -8.29% | A549/ATCC NSCLC 5.31% | 786-0 renal -50% | COLO 205 colon -82% | DU-145 prostate 0.384%
